Experimental data: PubChem BioAssay
Calls of active or inactive are those of the source.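 The calls were made as follows: active = fluorescence slope higher than the sample average by over 3 SD (cut at about -0.22 in these data, passing the limit was not always enough); inactive = the rest.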

Molecular target: Voltage-gated potassium channel subunit beta-2 (Rattus norvegicus) (UniProt P62483)
Assay: KvBeta enzyme negative modulators, primary screen, biochemical, NADPH fluorescence (AID 622);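 also: slope of raw intensity against log time taken from 70 to 1610 s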
Details: recombinant KvBeta, 4-cyanobenzaldehyde reduction, at 10 µM, active compounds read high

Voltage-gated potassium channel subunit beta-2 (Rattus norvegicus), sequence (P62483 whole entry, looked up): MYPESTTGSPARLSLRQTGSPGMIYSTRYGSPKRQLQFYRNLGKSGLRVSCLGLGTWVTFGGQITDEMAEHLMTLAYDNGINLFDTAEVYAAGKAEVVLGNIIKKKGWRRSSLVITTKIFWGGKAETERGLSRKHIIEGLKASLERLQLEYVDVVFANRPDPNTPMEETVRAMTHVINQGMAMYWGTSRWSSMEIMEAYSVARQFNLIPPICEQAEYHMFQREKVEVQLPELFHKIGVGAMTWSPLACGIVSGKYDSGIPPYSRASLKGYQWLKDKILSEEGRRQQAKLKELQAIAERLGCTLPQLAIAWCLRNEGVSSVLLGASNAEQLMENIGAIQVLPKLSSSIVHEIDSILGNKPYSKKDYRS

| SMILES | fluorescence slope |
| --- | --- |
| COc1ccc(CNc2ccc(C(=O)O)cc2)cc1 | -0.513 (inactive) |
| COc1ccc(-c2cc(O)cc(O)c2)cc1 | -0.49 (inactive) |
| CCCC(=O)Nc1ccccc1-c1nnn(CC(=O)Nc2ccc(OCC)cc2)n1 | -0.444 (inactive) |
| CCOC(=O)c1c(-c2ccc(C)o2)csc1NC(=O)COC(=O)c1cccs1 | -0.403 (inactive) |
| O=C(Nc1cccc(Cl)c1)N1CCN(Cc2ccccc2)CC1 | -0.529 (inactive) |
| C/C=C/COC(=O)c1[nH]c2c(c1C)C(=O)CC(c1ccco1)C2 (stereo not given) | -0.496 (inactive) |
| CC(=O)NC(CCS(C)(=O)=O)C(=O)Nc1cccc(C)c1C (stereo not given) | -0.542 (inactive) |
| CCOC(=O)c1cn(CC)c2cc(N3CCOCC3)c(F)cc2c1=O | -0.592 (inactive) |
| CCCCC(=O)NCCc1ccc(S(N)(=O)=O)cc1 | -0.412 (inactive) |
| CCOc1ccc(-c2c(C#N)c(N)nc3c2c(=O)n(C)c(=O)n3C)cc1OC | -0.486 (inactive) |
| COc1ccc(NC(=O)c2cc(C)on2)cc1OC | -0.624 (inactive) |
| COc1ccc(CCNS(=O)(=O)c2ccc3oc(C(=O)O)c(C)c3c2)cc1OC | -0.444 (inactive) |
| O=C(Nc1cccnc1)c1ccc2c(c1)C(=O)N(Cc1cccnc1)C2=O | -0.615 (inactive) |
| CCCc1nnc2n1N=C(c1ccc(OC)c(OC)c1)CS2 | -0.584 (inactive) |
| CC(C)(C)NC(=O)CN(C(=O)CS(=O)CC(=O)Nc1ccc(F)cc1)c1ccc(Cl)cc1 (stereo not given) | -0.35 (inactive) |
| O=C(Nc1nnc(CCN2CCCCC2)s1)C1CCCCC1 | -0.411 (inactive) |
| CCCCS(=O)(=O)NC1=NCN(CCOC(=O)c2ccccc2)CN1 | -0.496 (inactive) |
| CCCCc1n[nH]c2c1C(=O)CC(C)(C)C2 | -0.449 (inactive) |
| COc1ccc(OCCSc2nc3ccccc3n2CC(=O)O)cc1 | -0.356 (inactive) |
| COc1ccc(OC)c(NC(=O)CSc2nnc(Cc3cccn3C)n2-c2ccc(F)cc2)c1 | -0.609 (inactive) |

| SMILES | fluorescence slope |
| --- | --- |
| COc1ccc(N2CCN(C(=O)C(C)(C)Oc3ccc(Cl)cc3)CC2)cc1 | -0.564 (inactive) |
| O=C(Nc1ccncc1)C1c2ccccc2Oc2ccccc21 | -0.201 (inactive) |
| COCCN(CC(=O)NCc1ccccc1)C(=O)CCC(=O)Nc1ccccn1 | -0.506 (inactive) |
| COc1cc2c(cc1OC)C(c1ccc(C)o1)CC(=O)N2 (stereo not given) | -0.574 (inactive) |
| Cc1cc(O)c(-c2cc(C(=O)Nc3ccc(S(=O)(=O)N4CCOCC4)cc3)[nH]n2)cc1C | -0.584 (inactive) |
| O=C(CSc1oc(-c2ccco2)nc1S(=O)(=O)c1ccccc1)NCC1CCCO1 (stereo not given) | -0.492 (inactive) |
| NCCN1CCN(CCN)CC1 | -0.436 (inactive) |
| NC(=O)CSc1nnc(-c2cc3ccccc3o2)n1Cc1ccccc1 | -0.272 (inactive) |
| Cc1ccc(-n2nc(C)c3cc(C(=O)O)sc32)cc1 | -0.191 (inactive) |
| CC1CCN(C(=O)CSCC(=O)Nc2nc(-c3cccs3)cs2)CC1 | -0.495 (inactive) |
| COc1ccc(C2=NO[C@@H]3C(=O)N(c4cccc(C)c4C)C(=O)[C@H]23)cc1OC | -0.588 (inactive) |
| CCOc1ccccc1NC(=O)CC1Nc2cc(C)c(C)cc2NC1=O (stereo not given) | -0.265 (inactive) |
| CC1=C(C(=O)OCc2ccccc2)C(c2ccc(C)o2)C2=C(CCCC2=O)N1 (stereo not given) | -0.466 (inactive) |
| Cc1c(C)n(C)c2ccc(C(=O)NCc3cccs3)cc12 | -0.505 (inactive) |
| NC(=O)c1c(NC(=O)CN2CCCC2)sc2c1CCCC2 | -0.599 (inactive) |
| CCOC(=O)c1sc(NC(=O)CSc2nnc3c4ccccc4n(CC)c3n2)nc1C | -0.333 (inactive) |
| CCS(=O)(=O)N1CCCC(C(=O)NCCc2ccc(OC)c(OC)c2)C1 (stereo not given) | -0.43 (inactive) |
| CC(=O)n1cc(-c2ccncc2)c2ccccc21 | -0.57 (inactive) |
| CN(C1CCCCC1)S(=O)(=O)c1ccc(NC(=O)c2ccco2)cc1 | -0.399 (inactive) |
| COc1cccc(CN2CCN(C(=O)CC(C)C)CC2)c1 | -0.241 (inactive) |
